The nature of experiment [1]: qHTS assay to identify small molecule agonists of the hypoxia (HIF-1) signaling pathway - cell viability counter screen (AID 1224844; calls by dose curve; note: nearly all actives have a fitted effect of over 50% in size). Put shortly: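 HRE-bla ME-180 cells in medium with 0.5% dialyzed FBS were preincubated 5 hrs at 37C, exposed to compounds for 17 hrs, then viability was read as CellTiter-Glo luminescence after 30 min at room temperature, in the reporter wells.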
(qHTS replaces the single test concentration by a dilution series.)

A short description of experiment [2]: qHTS assay to identify small molecule agonists of the hypoxia (HIF-1) signaling pathway (AID 1224846; active = well fitted activation curve with a large enough effect in the signal ratio in the repeat runs, not every such curve was filed as active; the % refers to the signal ratio). The procedure, abridged:
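HRE-bla ME-180 cells (beta-lactamase reporter under hypoxia response element) were plated at 2,000 cells/well in medium with 0.5% dialyzed FBS, rested 5 hrs, then given compounds in DMSO for 17 hrs at 37C, 5% CO2. Reporter induction was read with CCF4-AM FRET substrate.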

Experiment [3] is described as follows: qHTS assay to identify small molecule agonists of H2AX - cell viability counter screen (AID 1224847; calls by dose curve; note: nearly all actives have a fitted effect of over 30% in size; note: potency is the fitted concentration of half-maximal effect). The procedure, abridged:
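After overnight plating of 1000 CHO-K1 cells per well, a 15-concentration compound series was applied for 3 hr at 37C. Luminescence from CellTiter-Glo, read following 30 min at room temperature, reflected cell viability.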

A short description of experiment [4]: qHTS RealTime-Glo MT Cell Viability Assay in HepG2 cells - 24 hour (AID 1224867). Note: nearly all actives have a fitted effect of over 50% in size. The procedure, abridged: (§1)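 HepG2 suspension premixed with RealTime-Glo reagents is plated at 600 cells per well and left 5 h at 37 C/5% CO2. Compounds in DMSO then go in, and bioluminescence reflecting viable cell number is recorded over 40 h.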
Experiment [5] in a line: qHTS RealTime-Glo MT Cell Viability Assay in HEK293 cells - 32 hour (AID 1224868). Note: nearly all actives have a fitted effect of over 50% in size. Note: potency is the fitted concentration of half-maximal effect. The procedure, abridged: (§2)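 Reads taken at 0, 8, 16, 24, 32 and 40 h from the same wells. HEK293 cells (600/well) carried RealTime-Glo reagents from seeding, with compound added after a 5 h settle at 37 C.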
A short description of experiment [6]: A CellTox Green Cytotoxicity Assay to monitor cytotoxicity in HEK293 cells - 0 hour (AID 1224869). Note: nearly all actives have a fitted effect of over 50% in size. The procedure, abridged:
(§3)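 HEK293 cells premixed with CellTox Green dye were seeded at 600 cells/well and left 5 h at 37 C/5% CO2 before pin transfer of 23 nL compound in DMSO. Fluorescence from dye bound to dead-cell DNA was read during 40 h treatment.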

The nature of experiment [7]: qHTS RealTime-Glo MT Cell Viability Assay in HepG2 cells - 40 hour (AID 1224870). Note: nearly all actives have a fitted effect of over 50% in size. Put shortly: (§4)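 HepG2 cells mixed with RealTime-Glo MT reagents (NanoLuc plus cell-permeant prosubstrate) were seeded at 600 cells/well, incubated 5 h at 37 C/5% CO2, then pinned with compounds in DMSO; nonlytic luminescence tracked viability during 40 h treatment.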
Experiment [8] is described as follows: A CellTox Green Cytotoxicity Assay to monitor cytotoxicity in HEK293 cells - 40 hour (AID 1224871). Note: nearly all actives have a fitted effect of over 45% in size. Note: potency is the fitted concentration of half-maximal effect. Put shortly: as §3
Experiment [9] in a line: qHTS RealTime-Glo MT Cell Viability Assay in HEK293 cells - 16 hour (AID 1224872). Note: nearly all actives have a fitted effect of over 50% in size. Note: potency is the fitted concentration of half-maximal effect. The procedure, abridged: as §2
The nature of experiment [10]: qHTS RealTime-Glo MT Cell Viability Assay in HepG2 cells - 8 hour (AID 1224873). Note: nearly all actives have a fitted effect of over 55% in size. The procedure, abridged: as §4
Experiment [11] is described as follows: qHTS RealTime-Glo MT Cell Viability Assay in HEK293 cells - 40 hour (AID 1224874). Note: nearly all actives have a fitted effect of over 50% in size. Note: potency is the fitted concentration of half-maximal effect. The note with it: RealTime-Glo luminescence; max response: stronger effect = lower value. Put shortly:
(§5)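 HEK293 cells mixed with RealTime-Glo reagents (NanoLuc plus cell-permeant prosubstrate) at 600 cells/well, preincubated 5 h at 37 C/5% CO2, then given 23 nL compound in DMSO. Nonlytic luminescence from viable cells was read at 0, 8, 16, 24, 32 and 40 h.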

Experiment [12] can be described thus: A CellTox Green Cytotoxicity Assay to monitor cytotoxicity in HEK293 cells - 24 hour (AID 1224875). Note: nearly all actives have a fitted effect of over 45% in size. The procedure, abridged: as §3
Experiment [13] can be described thus: A CellTox Green Cytotoxicity Assay to monitor cytotoxicity in HepG2 cells - 16 hour (AID 1224876). Note: nearly all actives have a fitted effect of over 45% in size. Note: potency is the fitted concentration of half-maximal effect. Put shortly: (§6)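 HepG2 cells were seeded together with the CellTox Green dye at 600 cells/well, left 5 h at 37 C/5% CO2, then given compounds in DMSO. Fluorescence from dye bound to dead-cell DNA was read repeatedly over 40 h of treatment at 37 C.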
Experiment [14] can be described thus: qHTS RealTime-Glo MT Cell Viability Assay in HepG2 cells - 32 hour (AID 1224877). Note: nearly all actives have a fitted effect of over 55% in size. Put shortly:
as §1

The nature of experiment [15]: A CellTox Green Cytotoxicity Assay to monitor cytotoxicity in HepG2 cells - 24 hour (AID 1224878). Note: nearly all actives have a fitted effect of over 45% in size. Note: potency is the fitted concentration of half-maximal effect. Put shortly: as §6
The nature of experiment [16]: A CellTox Green Cytotoxicity Assay to monitor cytotoxicity in HepG2 cells - 40 hour (AID 1224879). Note: nearly all actives have a fitted effect of over 40% in size. Note: potency is the fitted concentration of half-maximal effect. The procedure, abridged: as §6
Experiment [17] is described as follows: qHTS RealTime-Glo MT Cell Viability Assay in HEK293 cells - 0 hour (AID 1224880). The procedure, abridged: as §5
Experiment [18] in a line: qHTS assay to identify small molecule agonists of H2AX (AID 1224845; active = well fitted activation curve with a large enough effect in the signal ratio in the repeat runs, not every such curve was filed as active; the % refers to the signal ratio). The procedure, abridged: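 Wild-type CHO-K1 cells plated overnight, then exposed 3 hr at 37C to compounds at 15 concentrations (0.76% DMSO). Lysed, then HTRF anti-pH2AX(S139)-cryptate/anti-H2AX-d2 detection after 24 hr at room temperature; emissions 665 and 620 nm.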
The nature of experiment [19]: qHTS assay to identify small molecule agonists of the estrogen related receptor (ERR) signaling pathway from Tox21 library (AID 1224849; calls by dose curve; note: nearly all actives have a fitted effect of over 15% in size). The following applies: ERR reporter cell line, ONE-Glo luciferase, 18 h; at 92.4 µM (top of the series) unless noted. The procedure, abridged: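 ERR reporter cell line (NTP) seeded, rested 6 h at 37 C/5% CO2, then pinned with Tox21 compounds in DMSO. After 18 h at 37 C, ONE-Glo luciferase luminescence was read following 30 min at room temperature.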

A short description of experiment [20]: qHTS assay to identify small molecule antagonists of the estrogen related receptor (ERR) signaling pathway from Tox21 library (AID 1224848). Note: nearly all actives have a fitted effect of over 50% in size. The procedure, abridged:
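Screening used an ERR reporter line supplied by NTP, exposed for 18 h at 37 C to library compounds delivered in DMSO. Signal was luciferase luminescence developed with ONE-Glo at room temperature for 30 min.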

SMILES strings stand for the structures. A number with no mark means an inactive call. Results filed as inconclusive are left out. Active and inactive are the calls of the source. Unless noted, calls come from the whole dose curve; as a rule, active = well fitted curve in the direction sought with a large enough effect in the repeat runs; inconclusive = weak or mixed curves; inactive = no such curve, though single readings can be large; an effect the other way counts as inactive or inconclusive.
% is set by controls: 0 for no effect and ±100 for the full control effect.

Turning to `OCCOCC#CCOCCO`, the Potency result in experiment [1], in experiment [3], in [4], in experiment [5], in experiment [6] and in [7] was “inactive” throughout. Also, the Potency result in experiment [8], in experiment [9], in experiment [10], in [12], in experiment [13] and in experiment [14] was “inactive” each time. Moreover, the Potency result in experiment [15], in experiment [16] and in experiment [17] was “inactive” each time. In experiment [2], the result was inactive. In addition, the max response in experiment [11] is 7.98%.
Turning to `Cc1cccc(N(C)C(=S)Oc2ccc3c(c2)CCC3)c1`, the Potency entry in experiment [1], in [18], in experiment [4], in experiment [5], in experiment [6] and in experiment [7] was “inactive” in each case. The Potency entry in experiment [8], in [9], in [10], in experiment [12], in experiment [13] and in experiment [14] was “inactive” each time. Further, the Potency entry in experiment [15], in experiment [16] and in experiment [17] was “inactive” throughout. Further, the activity change, positive = activation in [19] is -21.2% [at 42.5 µM]. Also, the max response in [11] is -16.2%.
Regarding `CN1CC(=O)N2[C@H](c3ccc4c(c3)OCO4)c3[nH]c4ccccc4c3C[C@@H]2C1=O`, the Potency entry in experiment [1], in [3], in [4], in experiment [5], in experiment [6] and in experiment [7] was “inactive” each time. The Potency result in experiment [8], in experiment [9], in [10], in experiment [12], in experiment [13] and in [14] was “inactive” throughout. Also, the Potency entry in experiment [15], in [16] and in [17] was “inactive” in each case. Moreover, in experiment [2], the molecule was called inactive. Moreover, the max response in experiment [11] is -16.3%.
Consider `O=C1c2ccccc2C(=O)N1CCc1noc(-c2ccc(CN3CCCCCC3)s2)n1`, for which the Potency result in [1], in experiment [18], in experiment [4], in experiment [7], in experiment [12] and in experiment [14] was “inactive” in each case. In experiment [17], the Potency entry was “inactive”. For the same molecule, the Potency in [3] is 92.3 µM (active); in [5] it was 35.7 µM (active); in [8], 40 µM (active); in [9] it was 22.5 µM (active); in experiment [11], 20.1 µM (active); in experiment [13], 20.1 µM (active). The Potency is 31.8 µM (active) in experiment [15] and 35.7 µM (active) in experiment [16].
Regarding `CC/C=C1/OC(=O)c2ccccc21`, the Potency entry in experiment [1], in experiment [3], in experiment [20], in [4], in [5] and in [6] was “inactive” throughout. Moreover, the Potency result in [7], in experiment [9], in [10], in experiment [12], in experiment [13] and in experiment [14] was “inactive” each time. In addition, the Potency entry in experiment [15], in experiment [16] and in [17] was “inactive” throughout. Moreover, in experiment [2], the molecule was called inactive. Moreover, the activity change, positive = activation in experiment [19] was -1.59%. For the same molecule, the max response in [11] is -7.38%.
Regarding `CC1=Nc2ccc3ccccc3c2C1(C)C`, the Potency entry in experiment [1], in experiment [18], in experiment [4], in experiment [5], in experiment [6] and in [10] was “inactive” throughout. Besides, the Potency entry in [12], in [14] and in experiment [17] was “inactive” throughout. Moreover, the activity change, positive = activation in [19] was -35.4%. In addition, in experiment [11], the max response is -26.2%.
In the case of `O=C(/C=C/c1ccc(O)c(O)c1)O[C@@H]1C[C@@](OC(=O)/C=C/c2ccc(O)c(O)c2)(C(=O)O)C[C@@H](O)[C@@H]1O`, the Potency entry in [1], in [3], in experiment [4], in [5], in [6] and in experiment [7] was “inactive” each time. Also, the Potency entry in experiment [9], in experiment [10], in [12], in [13], in experiment [14] and in experiment [15] was “inactive” each time. For the same molecule, the Potency entry in experiment [16] and in experiment [17] was “inactive” each time. Moreover, the outcome in [2] was inactive. The max response in experiment [11] is 3.32%.

The values above are taken from PubChem BioAssay (Tox21).
